The list is not random: actives were taken first. Their share in the collection is about 19%.
TDP1 cell CPT: qHTS for Inhibitors of human tyrosyl-DNA phosphodiesterase 1 (TDP1): qHTS in cells in presence of CPT. chicken DT40 Tdp1-/-;hTDP1 cells + 20 nM CPT, ATP luminescence, 48 h. Potency, µM (highest dose often 46.2 µM), for the others: at the highest dose activity change, negative = growth inhibition, actives largely listed as inhibitors. 420,000 compounds, 12% hits. AID 686979, 2013; note: potency is the fitted concentration of half-maximal effect; nearly all actives have a fitted effect of over 55% in size
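Chicken DT40 Tdp1-/- cells complemented with human TDP1, 400 cells/well, exposed to compounds plus 20 nM camptothecin for at least 48 h at 37 C; viability read as ATP content by CellTiter-Glo luminescence.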
Giardia killer: Small Molecules that selectively kill Giardia lamblia: qHTS. AID 540267, 2011. Giardia lamblia trophozoite viability. 340,000 compounds, 0.15% hits. activity change, % at 7.66 µM, hits read low; in the data active = activity change below about -80%; inconclusive = between about -30% and that limit;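 note: parasites exposed to compound for two days anaerobically before the ATP read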
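Each well holds 100 Giardia trophozoites and compound. After two days (48 hrs) at 37 deg C in anaerobic conditions, ATP is quantified by luminescence.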
TDP1 block: qHTS Assay for Inhibitors of Tyrosyl-DNA Phosphodiesterase (TDP1) | Tyrosyl-DNA phosphodiesterase 1 (Homo sapiens), Q9NUW8 | recombinant TDP1, AlphaScreen DNA substrate cleavage | Potency, µM (titrated, usually from 130 µM), inactives show at the highest dose activity change, negative = inhibition, actives largely listed as inhibitors | 350,000 compounds, 0.28% hits | AID 485290, 2010; note: potency is the fitted concentration of half-maximal effect; nearly all actives have a fitted effect of over 40% in size
Target sequence (Q9NUW8 whole entry, looked up): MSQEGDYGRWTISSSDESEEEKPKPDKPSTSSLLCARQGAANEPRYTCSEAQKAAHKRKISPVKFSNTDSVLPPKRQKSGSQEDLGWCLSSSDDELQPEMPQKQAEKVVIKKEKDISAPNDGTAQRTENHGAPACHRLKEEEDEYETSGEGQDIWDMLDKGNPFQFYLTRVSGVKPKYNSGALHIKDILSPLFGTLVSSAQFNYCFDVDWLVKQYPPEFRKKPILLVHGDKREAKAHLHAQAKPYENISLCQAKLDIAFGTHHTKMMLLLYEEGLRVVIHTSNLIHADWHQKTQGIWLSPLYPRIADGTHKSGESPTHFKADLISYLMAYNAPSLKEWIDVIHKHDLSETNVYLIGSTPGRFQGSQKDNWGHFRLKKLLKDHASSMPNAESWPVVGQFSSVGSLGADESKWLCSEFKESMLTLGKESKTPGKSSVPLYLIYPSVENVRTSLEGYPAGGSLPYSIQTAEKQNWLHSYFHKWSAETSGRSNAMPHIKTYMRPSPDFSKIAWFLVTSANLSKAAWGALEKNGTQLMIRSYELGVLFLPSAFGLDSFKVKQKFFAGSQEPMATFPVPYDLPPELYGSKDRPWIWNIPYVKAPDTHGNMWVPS
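Signal: AlphaScreen proximity between streptavidin donor and anti-FITC acceptor beads on intact substrate. Reaction: Tdp1 1 nM, substrate 15 nM final, 5 min RT after 15 min compound preincubation.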
IL-1B inflam inh: qHTS for Inhibitors of Inflammasome Signaling: IL-1-beta AlphaLISA Primary Screen. THP-1 LPS/ATP IL-1B secretion, AlphaLISA, 16 h; active compounds read low. activity change, % at 57.5 µM. 360,000 compounds, 4.7% hits; in the data active = activity change below about -50%; inconclusive = mostly about -30% to -49%
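Secreted IL-1B measured by AlphaLISA bead assay after 16 h compound exposure of THP-1 cells; compounds (final up to 57.5 uM) added 1 h before LPS (250 ng/mL) and ATP (1.25 mM) stimulation; lower signal means less secretion.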
ELG1 repair inh: qHTS screen for small molecules that inhibit ELG1-dependent DNA repair in human embryonic kidney (HEK293T) cells expressing luciferase-tagged ELG1. HEK293T ELG1-luciferase reporter, luminescence, 16 h; DNA damage induced by 5-fluorouridine. Potency, µM (doses to about 46.1 µM), inactives show top-dose activity change, negative = inhibition, most hits filed as inhibitors. 330,000 compounds, 2.3% hits. AID 504467, 2011; note: potency is the fitted concentration of half-maximal effect; nearly all actives have a fitted effect of over 55% in size
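Reporter activity after DNA damage by 5-fluorouridine is monitored. Compound-treated cells incubate 16 hr at 37 °C, then ONE-Glo is added for 30 min before luminescence reading.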
DT40 TDP1 no CPT: qHTS for Inhibitors of human tyrosyl-DNA phosphodiesterase 1 (TDP1): qHTS in cells in absence of CPT | 420,000 compounds, 15% hits | Potency, µM (top dose mostly 46.2 µM), for the others: at the highest dose activity change, negative = growth inhibition, most hits filed as inhibitors | DT40 Tdp1-/- hTDP1 cells, no CPT, ATP luminescence, 48 h; note: potency is the fitted concentration of half-maximal effect; nearly all actives have a fitted effect of over 55% in size
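Compound effects on proliferation are scored in DT40 Tdp1-/-;hTDP1 cells in the absence of CPT. ATP levels (CellTiter-Glo luminescence) are recorded after a ≥48 hr, 37 °C incubation.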
Numbers without * were called inactive; u = inconclusive; x = not tested or not shown; [ ] = dose if it differs, or a comment. Unless noted, calls come from the whole dose curve; as a rule, active = well fitted curve in the direction sought with a large enough effect; inconclusive = small, poorly fitted or top-dose-only effect, or another doubt; inactive = no such curve, though single readings can be large; an effect the other way counts as inactive or inconclusive. % is set by controls: 0 for no effect and ±100 for the full control effect.

SMILES	TDP1 cell CPT	Giardia killer	TDP1 block	IL-1B inflam inh	ELG1 repair inh	DT40 TDP1 no CPT
COc1ccc(-c2ccc(C(=O)Nc3ccc(NC(C)=O)cc3)c3occc23)c(C)c1	u	x	x	35	x	u
COc1cccc(NC(=O)c2c(-c3ccc(C)cc3)nnc3ccccc23)c1	u	x	3%	x	x	-17%
CC(C)c1ccc(OCc2cc(=O)n3c4c(sc3n2)CCCC4)cc1	2%	x	-1%	x	x	-4%
COc1ccc(C(=O)CSc2nc(C)cc(=O)[nH]2)cc1	-13%	9	-1%	27	24%	-15%
O=c1n(Cc2ccc(Cl)cc2)nc2n1-c1ccccc1OC2	11%	x	3%	x	x	-3%
Clc1cccc(CNc2nc(-c3cccnc3)nc3ccccc23)c1	u	-3	3%	-17	u	u
COc1ccc(CN(C)[C@H]2C[C@H]3c4[nH]c5ccccc5c4CCN3C[C@H]2[C@H](C)O)cc1	u	x	x	-26	x	18µM*
CCCCNC(=O)C1=C(N)C(C(=O)Nc2ccc(C)c(S(=O)(=O)N3CCCCC3)c2)SC1=Nc1ccc(C)cc1C (centres undefined)	23µM*	1	4%	0	-34%	23µM*
COc1cccc(-c2cc3nc(NCc4cccnc4)n(C)c(=O)c3s2)c1	u	x	x	23	x	u
CCOC(=O)/C(=C\c1ccccc1)C(=O)CCN1CCOCC1	1.6µM*	-2	x	-1	x	1.5µM*
O=C(Nc1ccccc1)c1ccc(S(=O)(=O)N2CCCC2)cc1	-22%	-2	2%	-13	-1%	-28%
CC(C)(C)OC(=O)CNC(=O)c1nc[nH]c1C(=O)N1CCN(C(=O)OC(C)(C)C)CC1	0%	u	x	8	25%	-1%
O=S(=O)(NCCS(=O)(=O)N1CCN(c2ccccc2)CC1)c1ccccc1	-19%	10	-1%	-5	7%	u
O=C(CSc1nnnn1-c1ccccc1)CC(=O)Nc1ccc(Cl)cc1	u	-8	0%	24	16µM*	u
Cc1ccc(NC(=O)CSc2nc(-c3ccc(C(C)(C)C)cc3)nc3cc(=O)[nH]n23)cc1C	u	x	3%	x	x	u
COc1ccc(-c2cc(C3C4C=CCC(C)C4C(=O)N3Cc3ccccc3)ccc2F)cc1OC (centres undefined)	x	6	9%	x	x	x
COc1ccc(NC(=O)c2cc(OCCCN(C)C)nn2Cc2ccccc2)cc1	x	x	10%	x	x	x
CC(C)c1nn2c(=O)cc(COC(=O)c3cccc(NC(=O)COc4ccc(F)cc4)c3)nc2s1	13µM*	x	1%	x	x	21µM*
CC(C)(C)OC(=O)NCCCC[C@H](NC(=O)c1nc[nH]c1C(=O)N1CCN(c2ccccc2)CC1)C(=O)OC(C)(C)C	u	32	7%	-55*	21µM*	18µM*
O=C(c1ccccc1)c1cnc(Nc2ccccc2Cl)s1	-22%	1	-2%	-58*	u	-8%
CC(O)CN1C(=O)C(CC(=O)Nc2ccc(Cl)cc2)SC1=Nc1ccccc1 (centres undefined)	u	10	-2%	-56*	-5%	26µM*

Screens as filed in PubChem BioAssay.
